Peg3 promoter – Peg3 promoter-driven luciferase inhibitors, primary screen, cell-based, HeLa, luciferase luminescence. HeLa PEG-Prom luciferase reporter, overnight. inhibition, % at 20 µM. actives 1.7% (n = 360,000). AID 588405, 2011;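 active means inhibition of at least 50% at 20 µM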
KKLEB tox – cytotoxicity in KKLEB CF airway cells, primary screen, cytotoxicity control for CF NF-kB inhibitor project, cell-based, uHTS, fluorescence assay plates; KKLEB CF airway cells viability, ATPlite luminescence, overnight; stronger effect = lower value; cells stimulated with P. aeruginosa culture filtrate; activity change (cytotoxicity), % at 5 µM; actives 0.36% (n = 360,000); AID 602141, 2011;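 active means corrected activity change at or below -50% at 5 µM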
ABHD5-PLIN5 inh – ABHD5-PLIN5 interaction inhibitors, primary screen, cell lysate, split luciferase complementation, luminescence; Perilipin-5 (Homo sapiens) + 1-acylglycerol-3-phosphate O-acyltransferase ABHD5 (Homo …; actives 0.78% (n = 360,000); Split G. princeps luciferase complementation, 4 h; inhibition, % at 4 µM;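 active means inhibition above the mean inhibition across every tested compound plus 3 SD, cut at about 22% in these data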;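 further: 0% = DMSO only wells and the 100% control is not disclosed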
Mdm2 MdmX PPI – inhibitors of human Mdm2-MdmX association, primary screen, cell-based, luminescence, split luciferase, SaOS-2, uHTS; SaOS-2 split-luciferase Mdm2/MdmX complementation; actives 3% (n = 330,000); AID 485346, 2010; inhibition, % at 8 µM; Protein Mdm4 (Homo sapiens) + E3 ubiquitin-protein ligase Mdm2 (Homo sapiens), …;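 active means inhibition of at least 50% at 8 µM in the primary screen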
HIF-2a block – HIF-2a reporter inhibitors, primary screen, luminescence, 786-0 RCC cells. inhibition, % at 18.8 µM. actives 0.72% (n = 360,000). 786-0 RCC cells HIF-2a reporter, luciferase luminescence, overnight;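 active means inhibition of the luminescence signal of 40% or more relative to plate controls, in a single-dose primary screen at 18.75 µM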
CF NFkB inh – inhibitors of PAF-induced NF-kB signaling, primary screen, cell-based, GFP fluorescence, uHTS. AID 588850, 2011. actives 0.86% (n = 360,000). inhibition, % at 5 µM. KKLEB NF-kB-GFP reporter, GFP fluorescence overnight;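 active means at least 50% inhibition at 5 µM, scaled per plate between neutral and stimulator controls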;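 further: PAF is a Pseudomonas aeruginosa culture filtrate used as stimulus; plate controls were PAF-stimulated DMSO wells for no effect and unstimulated DMSO wells for full effect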
* = called active by the depositor; . = no result shown. In the library only some 4.6% were active in any assay of this set; here they are far more common.

SMILES	Peg3 promoter	KKLEB tox	ABHD5-PLIN5 inh	Mdm2 MdmX PPI	HIF-2a block	CF NFkB inh
Cc1ccc2c(n1)sc1c(-c3ccc(Br)cc3)c(C#N)c(N)nc12	56*	9	-1	41	0	-17
COc1ccc(/C=C/c2c([N+](=O)[O-])c(=O)n(C)c(=O)n2C)cc1OC	0	0	-6	14	12	17
Cc1cn([C@H]2C[C@H](O)[C@@H](/C=C/C(=O)NCc3ccc(N(C)C)cc3)O2)c(=O)[nH]c1=O	6	10	-4	.	19	-18
Cc1cc(C)c2cc(C#N)c(N3CCCN(C(=S)NCCCN(C)C)CC3)nc2c1	104*	4	9	33	10	4
CCc1cc(OCCN(C)C)ccc1Cl	11	4	2	10	14	-3
N#C/C(=C(/O)c1ccc([N+](=O)[O-])o1)c1nc2ccccc2[nH]1	77*	-29	2	39	39	94*
COc1ccc2nc(/C(C#N)=C\c3ccc(Oc4ccc([N+](=O)[O-])cn4)cc3)[nH]c2c1	81*	-26	-2	43	-7	4
COC1=CC(=O)c2nc(Cl)ccc2C1=O	107*	-91*	18	.	90*	83*
O=C(Nc1ccc(NC(=O)c2ccc([N+](=O)[O-])o2)cc1Cl)c1ccco1	47	2	0	35	6	44
Cc1cc(C)cc(C(=O)NCC(=O)OCN2C(=O)c3ccccc3C2=O)c1	52*	-2	6	4	-7	23
CCN(CC)c1ccc(/C=C2\SC(=O)N(C(C)C)C2=O)o1	89*	13	86*	1	-18	-19
Cc1ccc2nc(-c3ccc(NC(=S)NCC(C)(C)CN(C)C)cc3)sc2c1	60*	-21	21	.	-211	16
CCN(C(=O)COC(=O)c1ccc[nH]c1=O)c1cccc2ccccc12	10	-9	5	18	10	6
C[C@@H]1CN([C@H](C)CO)C(=O)c2cccc(NC(=O)NC3CCCCC3)c2O[C@@H]1CN(C)C(=O)Nc1ccc(C(F)(F)F)cc1	88*	-8	-11	46	5	-26
O=C(NCC1CCN(Cc2ccc(Cl)cc2)CC1)C1CCCN(c2ncnc3c2nc2n3CCCCC2)C1 (stereo not drawn)	51*	-2	5	38	16	9
Oc1ccc(/C=N/Nc2ccnc3cc(Cl)ccc23)cc1O	74*	-10	3	9	-94	-38
COC(=O)C(=C/C=C/c1ccco1)C(=O)OC	-20	9	23*	2	-16	-7
COc1ccc(C)cc1NC(=O)C1CCCN1S(=O)(=O)c1ccccc1F (stereo not drawn)	0	3	0	18	10	46
COc1ccc2ccc(O)c(CN(C)CC(=O)Nc3ccccc3C(F)(F)F)c2c1	10	-20	22*	17	21	17
NC(c1csc(NC(=O)Nc2cccc(Cl)c2)n1)C1CCCCC1 (stereo not drawn)	92*	-12	-4	.	5	32
O=C(NCc1ccc(F)cc1)C1CCN(S(=O)(=O)c2cccc3nonc23)CC1	6	0	9	31	15	-8
c1ccc(CNCCCNCCCCNCCCNCc2ccccc2)cc1	110*	8	-3	.	28	11
COc1ccc(-c2noc(CCC(=O)Nc3cccc(C(=O)NC4CC4)c3)n2)cc1OC	-6	5	4	.	-22	-2
COCc1cc([C@@H]2C[C@H]3CN(c4ccccc4)C(=O)[C@]34CCCN24)ccc1OC	54*	0	-3	-24	7	6
COC(=O)c1c(-c2ccc(S(C)(=O)=O)cc2)sc2cc(OC)ccc12	-206	3	5	-27	-218	8
COc1ccc2cc(C3=CC(=O)CC(C)(C)C3=O)ccc2c1	-411	2	4	.	-225	9
